Legend:
Experiment in all cases: DAPPL (digital affinity profiling via proximity ligation, sequencing); 10 mM Tris-HCl pH 7.5, 50 mM NaCl, 1 mM DTT, 4% glycerol, room temperature, 30 min; GST-TFs on glutathione beads, 16-mer random dsDNA library, 0.1% formaldehyde crosslink after washing; high values mean tight binding
FEV = target: T1, FEV (Homo sapiens, UniProt Q99581 1-238); conditions: protein: recombinant; tags: N-terminal GST; dsDNA, one strand shown
T1 sequence: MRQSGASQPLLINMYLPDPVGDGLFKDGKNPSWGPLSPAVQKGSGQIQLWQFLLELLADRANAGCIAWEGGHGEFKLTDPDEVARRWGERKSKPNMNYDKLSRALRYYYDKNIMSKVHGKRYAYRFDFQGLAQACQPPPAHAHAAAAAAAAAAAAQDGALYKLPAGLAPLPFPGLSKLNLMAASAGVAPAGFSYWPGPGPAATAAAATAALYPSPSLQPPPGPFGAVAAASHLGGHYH
Outline: (§1)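 Pools of DNA-barcoded human transcription factors, expressed in yeast as GST fusions on glutathione beads and combined with a tag-only sample, were incubated with 200 nmole of a 16-mer random double-stranded DNA library. Incubation took 30 min at room temperature in Tris/NaCl/DTT/glycerol buffer and was followed by washing, 0.1% formaldehyde crosslinking, proximity ligation (BsaI/T4 ligase, 1 h, 37 °C), PCR amplification and sequencing on an Illumina NextSeq500. Binding signal is the ratio of a hexamer's read frequency for a factor to its frequency for the tag-only sample.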

ETV5 = ETV5 (Homo sapiens, UniProt P41161 1-510); conditions: protein: recombinant; tags: N-terminal GST; dsDNA, one strand shown
Outline: as §1

HSF1 = HSF1 (Homo sapiens, UniProt Q00613 1-529); conditions: protein: recombinant; tags: N-terminal GST; chain copies: 3; dsDNA, one strand shown
Outline: as §1

SPIC = target: T2, SPIC (Homo sapiens, UniProt Q8N5J4 1-248); conditions: protein: recombinant; tags: N-terminal GST; dsDNA, one strand shown
T2 sequence: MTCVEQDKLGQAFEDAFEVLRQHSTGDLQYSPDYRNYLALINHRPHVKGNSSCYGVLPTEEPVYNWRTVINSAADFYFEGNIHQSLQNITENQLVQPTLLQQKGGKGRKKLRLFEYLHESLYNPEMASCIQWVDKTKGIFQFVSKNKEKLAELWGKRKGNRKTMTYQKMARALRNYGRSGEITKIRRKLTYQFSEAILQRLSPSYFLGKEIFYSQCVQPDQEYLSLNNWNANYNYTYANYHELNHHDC
Outline: as §1

ELF4 = ELF4 (Homo sapiens, UniProt Q99607 1-663); conditions: protein: recombinant; tags: N-terminal GST; dsDNA, one strand shown
Outline: as §1

ELK4 = target: T3, ELK4 (Homo sapiens, UniProt P28324-2 1-405); conditions: protein: recombinant; tags: N-terminal GST; dsDNA, one strand shown
T3 sequence: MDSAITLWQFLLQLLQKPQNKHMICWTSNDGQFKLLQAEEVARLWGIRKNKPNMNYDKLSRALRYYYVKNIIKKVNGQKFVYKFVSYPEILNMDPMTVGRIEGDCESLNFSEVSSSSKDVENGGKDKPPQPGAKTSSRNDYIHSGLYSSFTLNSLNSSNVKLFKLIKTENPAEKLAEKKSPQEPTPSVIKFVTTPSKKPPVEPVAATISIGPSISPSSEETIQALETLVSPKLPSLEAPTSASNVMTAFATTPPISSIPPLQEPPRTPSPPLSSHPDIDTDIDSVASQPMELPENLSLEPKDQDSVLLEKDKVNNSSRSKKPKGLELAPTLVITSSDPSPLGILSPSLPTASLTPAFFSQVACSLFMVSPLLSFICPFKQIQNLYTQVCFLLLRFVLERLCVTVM
Outline: as §1

ETV2 = target: T4, ETV2 (Homo sapiens, UniProt O00321 1-342); conditions: protein: recombinant; tags: N-terminal GST; dsDNA, one strand shown
T4 sequence: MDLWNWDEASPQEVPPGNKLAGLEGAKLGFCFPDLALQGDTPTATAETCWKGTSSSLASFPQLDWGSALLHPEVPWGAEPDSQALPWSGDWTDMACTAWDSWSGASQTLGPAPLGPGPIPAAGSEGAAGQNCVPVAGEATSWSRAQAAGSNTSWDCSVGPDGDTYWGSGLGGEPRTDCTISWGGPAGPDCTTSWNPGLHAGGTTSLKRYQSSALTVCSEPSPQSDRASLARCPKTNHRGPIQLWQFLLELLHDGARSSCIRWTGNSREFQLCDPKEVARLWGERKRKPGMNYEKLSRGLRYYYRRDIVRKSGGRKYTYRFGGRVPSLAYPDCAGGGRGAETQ
Outline: as §1

ELF3 = target: T5, ELF3 (Homo sapiens, UniProt P78545 1-371); conditions: protein: recombinant; tags: N-terminal GST; dsDNA, one strand shown
T5 sequence: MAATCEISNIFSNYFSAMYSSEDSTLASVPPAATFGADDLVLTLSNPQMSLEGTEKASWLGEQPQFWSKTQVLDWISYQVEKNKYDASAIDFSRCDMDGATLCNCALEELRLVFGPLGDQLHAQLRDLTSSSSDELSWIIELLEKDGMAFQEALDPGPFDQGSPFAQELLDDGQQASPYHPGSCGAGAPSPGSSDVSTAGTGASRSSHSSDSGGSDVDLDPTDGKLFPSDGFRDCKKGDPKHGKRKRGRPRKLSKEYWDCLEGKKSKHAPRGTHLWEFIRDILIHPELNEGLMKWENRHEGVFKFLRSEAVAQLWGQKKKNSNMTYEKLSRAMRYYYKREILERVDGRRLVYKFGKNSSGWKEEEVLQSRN
Outline: as §1

CRX = CRX (Homo sapiens, UniProt O43186 1-299); conditions: protein: recombinant; tags: N-terminal GST; dsDNA, one strand shown
Outline: as §1

ETV1 = ETV1 (Homo sapiens, UniProt P50549 1-477); conditions: protein: recombinant; tags: N-terminal GST; dsDNA, one strand shown
Outline: as §1

ERF = target: T6, ERF (Homo sapiens, UniProt P50548 1-548); conditions: protein: recombinant; tags: N-terminal GST; dsDNA, one strand shown
T6 sequence: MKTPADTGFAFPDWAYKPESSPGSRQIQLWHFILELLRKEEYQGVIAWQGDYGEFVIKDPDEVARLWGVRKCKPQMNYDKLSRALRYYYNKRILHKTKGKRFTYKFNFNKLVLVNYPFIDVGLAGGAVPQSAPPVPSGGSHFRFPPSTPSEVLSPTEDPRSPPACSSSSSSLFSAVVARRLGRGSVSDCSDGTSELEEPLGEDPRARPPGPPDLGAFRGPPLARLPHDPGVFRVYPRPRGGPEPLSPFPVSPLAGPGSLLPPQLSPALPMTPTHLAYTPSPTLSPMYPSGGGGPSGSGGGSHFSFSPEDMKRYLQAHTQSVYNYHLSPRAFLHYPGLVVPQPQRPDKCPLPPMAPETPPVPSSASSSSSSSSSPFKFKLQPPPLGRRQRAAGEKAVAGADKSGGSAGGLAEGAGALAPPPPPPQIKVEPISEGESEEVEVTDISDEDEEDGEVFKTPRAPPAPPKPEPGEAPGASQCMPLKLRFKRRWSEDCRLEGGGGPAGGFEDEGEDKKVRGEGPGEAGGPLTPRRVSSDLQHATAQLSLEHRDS
Outline: as §1

ETV3L = target: T7, ETV3L (Homo sapiens, UniProt Q6ZN32 1-361); conditions: protein: recombinant; tags: N-terminal GST; dsDNA, one strand shown
T7 sequence: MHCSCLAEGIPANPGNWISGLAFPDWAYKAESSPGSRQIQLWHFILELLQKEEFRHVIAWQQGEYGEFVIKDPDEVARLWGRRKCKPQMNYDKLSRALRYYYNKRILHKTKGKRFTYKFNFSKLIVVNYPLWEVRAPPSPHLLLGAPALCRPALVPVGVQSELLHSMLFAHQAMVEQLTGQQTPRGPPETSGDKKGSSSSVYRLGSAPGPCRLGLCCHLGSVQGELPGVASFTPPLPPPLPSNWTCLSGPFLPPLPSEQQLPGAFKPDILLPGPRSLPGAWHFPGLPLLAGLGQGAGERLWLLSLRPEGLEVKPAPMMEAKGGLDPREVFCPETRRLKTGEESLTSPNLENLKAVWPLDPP
Outline: as §1

ETS2 = target: T8, ETS2 (Homo sapiens, UniProt P15036 1-469); conditions: protein: recombinant; tags: N-terminal GST; dsDNA, one strand shown
T8 sequence: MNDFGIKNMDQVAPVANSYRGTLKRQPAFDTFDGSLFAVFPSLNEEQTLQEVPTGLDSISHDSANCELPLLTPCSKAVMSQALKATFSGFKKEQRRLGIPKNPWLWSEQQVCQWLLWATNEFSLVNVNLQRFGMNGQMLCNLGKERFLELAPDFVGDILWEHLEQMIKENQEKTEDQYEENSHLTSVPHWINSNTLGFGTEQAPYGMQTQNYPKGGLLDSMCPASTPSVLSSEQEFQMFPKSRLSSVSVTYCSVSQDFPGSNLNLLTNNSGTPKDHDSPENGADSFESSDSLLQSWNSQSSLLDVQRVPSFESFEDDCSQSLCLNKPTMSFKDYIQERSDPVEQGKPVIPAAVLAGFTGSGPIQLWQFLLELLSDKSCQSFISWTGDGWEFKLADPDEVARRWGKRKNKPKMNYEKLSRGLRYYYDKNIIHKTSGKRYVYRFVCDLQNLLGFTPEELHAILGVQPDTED
Outline: as §1

SPDEF = target: T9, SPDEF (Homo sapiens, UniProt O95238 1-335); conditions: protein: recombinant; tags: N-terminal GST; dsDNA, one strand shown
T9 sequence: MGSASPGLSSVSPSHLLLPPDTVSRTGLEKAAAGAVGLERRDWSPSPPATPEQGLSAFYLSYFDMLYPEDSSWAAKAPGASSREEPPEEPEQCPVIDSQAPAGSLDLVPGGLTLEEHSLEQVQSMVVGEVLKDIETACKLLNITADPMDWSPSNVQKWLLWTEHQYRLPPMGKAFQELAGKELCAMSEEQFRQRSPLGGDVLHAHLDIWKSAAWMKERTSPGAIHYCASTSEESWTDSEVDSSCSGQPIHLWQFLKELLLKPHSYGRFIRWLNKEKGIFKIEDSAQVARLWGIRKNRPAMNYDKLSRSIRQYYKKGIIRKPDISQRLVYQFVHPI
Outline: as §1

ETV7 = target: T10, ETV7 (Homo sapiens, UniProt Q9Y603 1-341); conditions: protein: recombinant; tags: N-terminal GST; dsDNA, one strand shown
T10 sequence: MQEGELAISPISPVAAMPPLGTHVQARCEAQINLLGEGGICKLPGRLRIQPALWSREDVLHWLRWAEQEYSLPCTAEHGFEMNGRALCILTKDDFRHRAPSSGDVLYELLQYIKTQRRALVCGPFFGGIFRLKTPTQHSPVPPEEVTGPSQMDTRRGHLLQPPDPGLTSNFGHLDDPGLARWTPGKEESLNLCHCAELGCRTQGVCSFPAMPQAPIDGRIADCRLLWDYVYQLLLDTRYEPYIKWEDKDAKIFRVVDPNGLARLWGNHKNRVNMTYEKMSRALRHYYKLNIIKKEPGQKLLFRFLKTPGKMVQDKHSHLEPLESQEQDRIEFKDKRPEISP
Outline: as §1

ELF5 = target: T11, ELF5 (Homo sapiens, UniProt Q9UKW6-2 1-255); conditions: protein: recombinant; tags: N-terminal GST; dsDNA, one strand shown
T11 sequence: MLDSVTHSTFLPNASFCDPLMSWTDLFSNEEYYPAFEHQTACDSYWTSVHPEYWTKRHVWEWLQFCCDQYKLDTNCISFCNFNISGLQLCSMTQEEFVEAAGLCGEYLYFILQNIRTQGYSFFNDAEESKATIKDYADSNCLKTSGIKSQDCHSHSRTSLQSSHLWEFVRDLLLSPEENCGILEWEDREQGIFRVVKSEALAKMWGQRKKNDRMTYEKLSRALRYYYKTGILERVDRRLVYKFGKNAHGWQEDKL
Outline: as §1

ETV3 = target: T12, ETV3 (Homo sapiens, UniProt P41162-2 1-143); conditions: protein: recombinant; tags: N-terminal GST; dsDNA, one strand shown
T12 sequence: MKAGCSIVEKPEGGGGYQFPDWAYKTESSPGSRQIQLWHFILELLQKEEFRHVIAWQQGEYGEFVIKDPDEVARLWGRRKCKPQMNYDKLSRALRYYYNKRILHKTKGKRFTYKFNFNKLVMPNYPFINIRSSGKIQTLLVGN
Outline: as §1

ETV6 = ETV6 (Homo sapiens, UniProt P41212 1-452); conditions: protein: recombinant; tags: N-terminal GST; dsDNA, one strand shown
Outline: as §1

Sequence of ETV6 (P41212 whole entry): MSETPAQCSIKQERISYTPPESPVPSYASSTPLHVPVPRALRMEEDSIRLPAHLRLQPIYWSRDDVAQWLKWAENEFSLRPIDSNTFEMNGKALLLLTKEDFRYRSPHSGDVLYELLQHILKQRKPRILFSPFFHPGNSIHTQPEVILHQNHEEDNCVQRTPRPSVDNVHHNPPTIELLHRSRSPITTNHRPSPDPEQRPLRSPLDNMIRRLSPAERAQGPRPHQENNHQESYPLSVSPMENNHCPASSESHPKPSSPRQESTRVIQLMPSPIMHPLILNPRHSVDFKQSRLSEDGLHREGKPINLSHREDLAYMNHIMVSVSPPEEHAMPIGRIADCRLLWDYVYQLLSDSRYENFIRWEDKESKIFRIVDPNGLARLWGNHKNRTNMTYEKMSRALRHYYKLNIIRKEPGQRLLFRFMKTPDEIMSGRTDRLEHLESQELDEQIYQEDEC
Sequence of HSF1 (Q00613 whole entry): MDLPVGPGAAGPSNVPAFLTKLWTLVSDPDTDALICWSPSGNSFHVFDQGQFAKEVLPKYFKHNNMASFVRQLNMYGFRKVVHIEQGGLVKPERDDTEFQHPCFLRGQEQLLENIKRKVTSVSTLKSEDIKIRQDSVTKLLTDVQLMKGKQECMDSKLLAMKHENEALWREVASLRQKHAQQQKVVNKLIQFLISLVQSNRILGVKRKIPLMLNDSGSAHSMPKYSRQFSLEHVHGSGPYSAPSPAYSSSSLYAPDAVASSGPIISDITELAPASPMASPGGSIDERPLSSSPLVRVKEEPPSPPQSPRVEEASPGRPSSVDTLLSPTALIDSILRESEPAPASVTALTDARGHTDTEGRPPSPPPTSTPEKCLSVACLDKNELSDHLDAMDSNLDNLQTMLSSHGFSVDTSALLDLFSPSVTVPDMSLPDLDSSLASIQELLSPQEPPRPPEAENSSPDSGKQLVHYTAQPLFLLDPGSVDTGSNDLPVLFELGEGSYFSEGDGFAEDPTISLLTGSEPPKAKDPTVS
Sequence of CRX (O43186 whole entry): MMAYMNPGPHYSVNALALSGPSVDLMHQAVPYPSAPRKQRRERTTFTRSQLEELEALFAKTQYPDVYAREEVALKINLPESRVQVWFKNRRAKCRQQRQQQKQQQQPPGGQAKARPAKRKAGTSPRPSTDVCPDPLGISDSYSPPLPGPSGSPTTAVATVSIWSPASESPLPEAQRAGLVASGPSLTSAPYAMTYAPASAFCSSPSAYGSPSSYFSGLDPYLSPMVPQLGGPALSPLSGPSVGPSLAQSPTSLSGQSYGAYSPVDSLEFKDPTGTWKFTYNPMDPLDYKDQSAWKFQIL
Sequence of ETV5 (P41161 whole entry): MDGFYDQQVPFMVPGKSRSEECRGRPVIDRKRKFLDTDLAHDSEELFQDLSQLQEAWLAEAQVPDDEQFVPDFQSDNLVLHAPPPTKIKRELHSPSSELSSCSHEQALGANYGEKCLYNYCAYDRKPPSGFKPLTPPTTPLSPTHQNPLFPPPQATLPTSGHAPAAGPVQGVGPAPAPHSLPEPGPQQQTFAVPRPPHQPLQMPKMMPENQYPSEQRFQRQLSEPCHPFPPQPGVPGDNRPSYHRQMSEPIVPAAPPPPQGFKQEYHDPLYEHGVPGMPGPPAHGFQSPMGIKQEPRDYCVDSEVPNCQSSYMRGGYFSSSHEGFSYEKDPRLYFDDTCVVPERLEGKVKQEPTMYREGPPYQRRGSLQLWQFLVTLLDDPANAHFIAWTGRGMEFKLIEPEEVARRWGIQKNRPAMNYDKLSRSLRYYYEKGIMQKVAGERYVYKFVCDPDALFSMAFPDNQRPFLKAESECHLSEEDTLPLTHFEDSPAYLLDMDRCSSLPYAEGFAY
Sequence of ELF4 (Q99607 whole entry): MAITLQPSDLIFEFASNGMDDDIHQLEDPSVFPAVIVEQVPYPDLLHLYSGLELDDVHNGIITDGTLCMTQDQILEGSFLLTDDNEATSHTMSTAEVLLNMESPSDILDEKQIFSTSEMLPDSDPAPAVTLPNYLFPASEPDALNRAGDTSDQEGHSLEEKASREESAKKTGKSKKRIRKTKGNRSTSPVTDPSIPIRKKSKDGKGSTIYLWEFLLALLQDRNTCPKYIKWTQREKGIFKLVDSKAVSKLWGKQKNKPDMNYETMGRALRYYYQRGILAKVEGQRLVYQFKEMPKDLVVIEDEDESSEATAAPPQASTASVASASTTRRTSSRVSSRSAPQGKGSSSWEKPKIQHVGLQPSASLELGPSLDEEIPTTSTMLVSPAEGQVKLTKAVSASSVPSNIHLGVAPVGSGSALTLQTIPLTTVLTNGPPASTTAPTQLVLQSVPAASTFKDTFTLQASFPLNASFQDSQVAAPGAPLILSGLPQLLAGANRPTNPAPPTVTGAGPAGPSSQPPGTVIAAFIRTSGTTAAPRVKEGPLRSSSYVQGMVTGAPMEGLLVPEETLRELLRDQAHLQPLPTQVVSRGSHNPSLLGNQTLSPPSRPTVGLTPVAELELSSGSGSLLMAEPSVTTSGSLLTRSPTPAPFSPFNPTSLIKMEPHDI
Sequence of ETV1 (P50549 whole entry): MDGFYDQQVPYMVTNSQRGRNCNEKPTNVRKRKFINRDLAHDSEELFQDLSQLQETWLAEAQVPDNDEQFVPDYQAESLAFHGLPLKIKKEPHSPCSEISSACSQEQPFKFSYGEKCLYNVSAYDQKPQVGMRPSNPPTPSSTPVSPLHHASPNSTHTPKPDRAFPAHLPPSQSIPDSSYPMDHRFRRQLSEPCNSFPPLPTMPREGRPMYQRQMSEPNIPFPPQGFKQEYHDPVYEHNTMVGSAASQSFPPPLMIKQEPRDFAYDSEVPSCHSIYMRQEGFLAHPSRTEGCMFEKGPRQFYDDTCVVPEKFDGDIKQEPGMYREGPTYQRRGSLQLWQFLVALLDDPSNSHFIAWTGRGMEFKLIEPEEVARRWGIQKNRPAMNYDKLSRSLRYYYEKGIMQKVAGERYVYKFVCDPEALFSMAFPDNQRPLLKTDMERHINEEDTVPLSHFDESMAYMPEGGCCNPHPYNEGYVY

TGCTTC
binding signal (FEV): 2.29 fold enrichment (6-mer frequency, TF over GST control)
binding signal (ETV5): 2.1 fold enrichment (6-mer frequency, TF over GST control)
binding signal (HSF1): 1.49 fold enrichment (6-mer frequency, TF over GST control)
binding signal (SPIC): 2.35 fold enrichment (6-mer frequency, TF over GST control)
binding signal (ELF4): 1.98 fold enrichment (6-mer frequency, TF over GST control)
binding signal (ELK4): 2.01 fold enrichment (6-mer frequency, TF over GST control)
binding signal (ETV2): 2.38 fold enrichment (6-mer frequency, TF over GST control)
binding signal (ELF3): 2.25 fold enrichment (6-mer frequency, TF over GST control)
binding signal (CRX): 1.22 fold enrichment (6-mer frequency, TF over GST control)
binding signal (ETV1): 2.19 fold enrichment (6-mer frequency, TF over GST control)
binding signal (ERF): 1.81 fold enrichment (6-mer frequency, TF over GST control)
binding signal (ETV3L): 2.16 fold enrichment (6-mer frequency, TF over GST control)
binding signal (ETS2): 2.06 fold enrichment (6-mer frequency, TF over GST control)
binding signal (SPDEF): 2.39 fold enrichment (6-mer frequency, TF over GST control)
binding signal (ETV7): 2.13 fold enrichment (6-mer frequency, TF over GST control)
binding signal (ELF5): 2.66 fold enrichment (6-mer frequency, TF over GST control)
binding signal (ETV3): 2.21 fold enrichment (6-mer frequency, TF over GST control)
binding signal (ETV6): 2.45 fold enrichment (6-mer frequency, TF over GST control)
